Sampled rows, rich in hits. Any-hit rate of the full collection: about 2%.
eIF4E 4G PPI: eIF4E–eIF4G protein interaction inhibitors, primary screen, biochemical, uHTS, TR-FRET, eIF4GI fragment; Eukaryotic translation initiation factor 4E (Mus musculus) + Eukaryotic translation …; TR-FRET eIF4E-eIF4GI(517-606) binding, 2 h; inhibition, % at 21.7 µM; actives 0.37% (n = 220,000); AID 782, 2007;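 active = inhibition above about 30%, limit read from the data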
Insulin prom inh: inhibitors of insulin promoter-driven GFP, primary screen, imaging, TRM-6 cells (human fetal islet line), eGFP reporter, cell count; inhibition, % at 2 µM; AID 1273, 2008; reporter expression induced with tamoxifen; actives 0.9% (n = 130,000);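 active = inhibition above the mean plus 3 SD, with well images judged a real hit on visual review, cut at about 60% in these data, passing the limit was not always enough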
Autophagy mod: autophagy modulators in MEF cells, primary screen, imaging, high-content, MEF GFP-LC3; actives 0.98% (n = 190,000); MEF GFP-LC3 puncta imaging; test concentration mostly 10 µM; calls only at 10 µM (by protocol);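 active = percentage of spot-positive cells more than 3 SD above its plate mean, without a fluorescence outlier flag or 80% toxicity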
Ins promoter up: insulin promoter activators in MIN6 cells, imaging, high-content screening, mouse beta cells; MIN6 insulin promoter-GFP reporter; hits give high values; z-score at 5 µM; actives 0.3% (n = 190,000); AID 1625, 2009;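 active = z-score above 3 at 5 µM with at least 500 cells counted in the well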
PERK inhibitor: block of dimerizer-induced PERK translation repression, primary screen, PERK inhibitor project, CHO PERK-DD cells, SEAP luminescence, HTS. AID 1416, 2008. actives 0.17% (n = 220,000). CHO PERK-DD fusion, SEAP luminescence translation reporter. inhibition, % at 5.6 µM. Eukaryotic translation initiation factor 2-alpha kinase 3 (Homo sapiens), Q9NZJ5;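 active = inhibition above the mean inhibition of all tested compounds plus 3 SD, set separately per screening campaign, cut at about 2.9% in these data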;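 also: PERK kinase domain activated by AP20187 dimerizer at 100 nM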
Hits are given with their value; [ ] = remark or other dose.

For CCSc1nc(=S)n(Cc2ccccc2)c(C)c1C(C)=O the results were eIF4E 4G PPI inactive, Insulin prom inh inactive, Autophagy mod inactive, Ins promoter up inactive and PERK inhibitor inactive.
`CCOC(=O)N1CCN(C(=O)C2CCCN(Cc3nc(-c4ccc(Cl)cc4)oc3C)C2)CC1` (centres undefined) gave eIF4E 4G PPI inactive, Autophagy mod active, Ins promoter up inactive and PERK inhibitor inactive.
`Cc1cc(C)c2c(N)c(C(=O)c3ccccc3)sc2n1` gave eIF4E 4G PPI inactive, Ins promoter up inactive and PERK inhibitor inactive.
Screening OCCNC(=S)Nc1cc(Cl)cc(Cl)c1 returned eIF4E 4G PPI inactive, Ins promoter up inactive and PERK inhibitor inactive.
Screening COc1ccc(C=C2C(=O)c3ccccc3C2=O)cc1O returned eIF4E 4G PPI inactive, Insulin prom inh inactive, Autophagy mod inactive, Ins promoter up inactive and PERK inhibitor inactive.
O=C(Oc1c(Br)cc(C(=S)N2CCOCC2)cc1Br)c1ccc(Cl)cc1 was read as eIF4E 4G PPI 49, Insulin prom inh inactive, Autophagy mod inactive, Ins promoter up inactive and PERK inhibitor inactive.
`CCC(Sc1nc2cc3c(cc2c(=O)n1Cc1ccco1)OCO3)C(=O)Nc1ccccc1OC` (centres undefined) gave eIF4E 4G PPI inactive, Insulin prom inh inactive, Autophagy mod active, Ins promoter up inactive and PERK inhibitor inactive.
For CC1CC(C)(C)N(C(=O)CN2C(=O)c3ccccc3C2=O)c2ccccc21 (centres undefined) the results were eIF4E 4G PPI inactive, Insulin prom inh inactive, Autophagy mod active and PERK inhibitor inactive.
`CC(C)[C@@H]1NC(=O)c2cc([N+](=O)[O-])cc(I)c2NCC[C@@H](C(N)=O)NC(=O)[C@H](CO)NC1=O` gave eIF4E 4G PPI inactive, Insulin prom inh inactive, Autophagy mod inactive, Ins promoter up inactive and PERK inhibitor inactive.
Screening COC(=O)c1ccccc1NC(=O)c1cc(-c2cccs2)on1 returned eIF4E 4G PPI inactive, Insulin prom inh inactive, Autophagy mod active, Ins promoter up inactive and PERK inhibitor inactive.
`Clc1ccc(N=c2ssnc2Cl)cc1` gave eIF4E 4G PPI 30.7[fluorescence artefact?], Insulin prom inh inactive, Autophagy mod inactive and PERK inhibitor inactive.
`COc1cccc(S(=O)(=O)NCc2ccc(C(=O)Nc3ccc(Cl)c(Cl)c3)cc2)c1` gave eIF4E 4G PPI inactive, Insulin prom inh inactive, Autophagy mod inactive, Ins promoter up 3.1 and PERK inhibitor inactive.
`CC(C)CCc1noc(CN2CCN(c3ccc(Cl)cn3)CC2)n1` gave eIF4E 4G PPI inactive, Autophagy mod inactive, Ins promoter up inactive and PERK inhibitor inactive.
`CCOC(=O)C(=O)NNc1ccc(F)cc1` gave eIF4E 4G PPI 30.6 and PERK inhibitor inactive.
Screening CCNc1cc2n(c(=O)n1)CCc1cc(OC)c(OC)cc1-2 returned eIF4E 4G PPI inactive, Insulin prom inh inactive, Autophagy mod inactive, Ins promoter up inactive and PERK inhibitor inactive.
For CCOC(=O)Cc1c(C)nc2c(-c3ccccc3)c(-c3ccccc3)[nH]n2c1=O the results were eIF4E 4G PPI inactive, Insulin prom inh inactive, Autophagy mod inactive and PERK inhibitor inactive.
Screening O=C1/C(=C/c2ccc(N3CCOCC3)o2)SC(=Nc2ccccc2)N1CCc1c[nH]c2ccccc12 returned eIF4E 4G PPI inactive, Autophagy mod active and PERK inhibitor inactive.
`O=C(Oc1ccc(C(=S)N2CCOCC2)cc1Br)c1cc(Cl)ccc1Cl` gave eIF4E 4G PPI inactive, Insulin prom inh inactive, Autophagy mod inactive, Ins promoter up inactive and PERK inhibitor inactive.
`CC1=CC(C)(C)N(C(=O)CN2C(=O)c3ccccc3C2=O)c2ccccc21` gave eIF4E 4G PPI inactive, Autophagy mod inactive, Ins promoter up inactive and PERK inhibitor inactive.
`Cc1c(Cl)cccc1-n1c(SCC(=O)NCc2cccs2)nnc1-c1ccncc1` gave eIF4E 4G PPI inactive, Insulin prom inh 91.2, Autophagy mod inactive, Ins promoter up inactive and PERK inhibitor inactive.
COc1ccc(-c2cc([C@H]3[C@@H]4C=CCC[C@@]4(C)C(=O)N3Cc3ccccc3)ccc2F)cc1 was read as eIF4E 4G PPI 45.
Screening Cc1ccccc1Oc1nc2c(C)cccn2c(=O)c1/C=C(\C#N)C(=O)Nc1c(C)n(C)n(-c2ccccc2)c1=O returned eIF4E 4G PPI inactive, Insulin prom inh inactive, Autophagy mod inactive, Ins promoter up inactive and PERK inhibitor inactive.
`CCCN1C(=O)/C(=C/c2c(N3CCNC(=O)C3CC(=O)OC)nc3c(C)cccn3c2=O)SC1=S` (centres undefined) gave eIF4E 4G PPI inactive, Ins promoter up 6.5 and PERK inhibitor inactive.
`COc1ccccc1S(=O)(=O)Cc1ccc(C(=O)N2CCCC2)o1` gave eIF4E 4G PPI inactive, Autophagy mod inactive, Ins promoter up inactive and PERK inhibitor inactive.
`COc1cc([C@@H]2[C@H]3CN(C)CC=C3C(C#N)=C(N)C2(C#N)C#N)cc2c1OCO2` gave eIF4E 4G PPI inactive, Autophagy mod active and PERK inhibitor inactive.
CCCCN1CCc2c1nc1ccc(Br)cc1c2N was read as eIF4E 4G PPI inactive, Insulin prom inh 87, Autophagy mod inactive and PERK inhibitor inactive.
`O=C(NC1C=CS(=O)(=O)C1)c1ccccc1` (centres undefined) gave eIF4E 4G PPI inactive, Insulin prom inh inactive, Autophagy mod inactive, Ins promoter up inactive and PERK inhibitor inactive.
`Nc1cc(=O)[nH]c(=S)n1-c1cccc(C(F)(F)F)c1` gave eIF4E 4G PPI inactive, Insulin prom inh 60.0, Autophagy mod inactive, Ins promoter up inactive and PERK inhibitor inactive.
For COc1cc2cc(C(c3nnnn3C3CCCC3)N(C)C3CCCCC3)c(=O)[nH]c2cc1OC (centres undefined) the results were eIF4E 4G PPI 30, Insulin prom inh inactive, Autophagy mod inactive and PERK inhibitor inactive.
Screening Cc1cc(C)nc(NS(=O)(=O)c2ccc(NC(=O)C3(c4ccccc4)CCCC3)cc2)n1 returned eIF4E 4G PPI inactive, Autophagy mod inactive, Ins promoter up inactive and PERK inhibitor inactive.
COC(=O)Cc1c(C)nc2nc(NCc3ccccc3OC)[nH]n2c1=O was read as eIF4E 4G PPI inactive, Insulin prom inh inactive, Autophagy mod inactive, Ins promoter up 4.3 and PERK inhibitor inactive.
Cc1nn(-c2ccccc2)c(C)c1N was read as eIF4E 4G PPI inactive, Insulin prom inh 75.0, Autophagy mod inactive, Ins promoter up inactive and PERK inhibitor inactive.
CNC(=O)CCCc1nc(-c2ccccc2Cl)no1 was read as eIF4E 4G PPI inactive, Insulin prom inh inactive, Autophagy mod inactive, Ins promoter up inactive and PERK inhibitor inactive.
For CCOC(=O)c1cc(C(=O)OCC)c(=O)[nH]c1N1CCCCC1 the results were eIF4E 4G PPI inactive, Autophagy mod inactive, Ins promoter up inactive and PERK inhibitor inactive.
For COC(=O)c1cc(NC(=O)CSc2nncn2C)cc(C(=O)OC)c1 the results were eIF4E 4G PPI inactive, Autophagy mod inactive and PERK inhibitor inactive.
